# Bioassay records deposited in PubChem by National Center for Advancing Translational Sciences (NCATS).
# This is a sample that favours compounds with a hit; in the whole collection about 9.3% have one here.
# SMN2 splice enh: increases expression of the SMN2 splice variant. 210,000 tested, 2.8% active. AID 1458. Potency, µM (titrated, usually from 46.1 µM), inactives show at the top dose activity change, positive = activation, hits mostly activators. HEK293 SMN2-luciferase splicing reporter, luminescence, 30-36 h; also: % of control where 0% means no effect; nearly all actives have a fitted effect of over 55% in size
#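 HEK293 cells carry an SMN2 […]–luciferase reporter in which exon 7 inclusion puts luciferase in frame. Cells were plated 10-12 h before compound addition, then incubated 30-36 h at 37C. ONE-Glo luminescence was read; sodium butyrate at 4.5 mM final served as control.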
# ELG1 DNA repair: blocks ELG1-dependent DNA repair in HEK293T cells | HEK293T ELG1-luciferase reporter, luminescence, 16 h; DNA damage induced by 5-fluorouridine | Potency, µM (titrated, usually from 46.1 µM), for inactives: at the top dose activity change, negative = inhibition, actives largely listed as inhibitors | 330,000 tested, 2.3% active | AID 504467; also: % is scaled to controls: 0 for no effect and ±100 for the full control effect; nearly all actives have a fitted effect of over 55% in size
#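 In this reporter screen, reduction of luminescence relative to DMSO vehicle indicated activity. Compounds and 5-fluorouridine were added together to 2,000 cells per well, incubated for 16 hr at 37 °C, then developed with ONE-Glo.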
# NPC1 prom act: activators of NPC1 promoter. Huh7 NPC1 promoter luciferase reporter, 24 h. Potency, µM (top dose mostly 9.22 µM), for inactives: top-dose activation, usual class: activators. 320,000 tested, 2.4% active. AID 485313; also: % of control where 0% means no effect; nearly all actives have a fitted effect of over 60% in size
#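 Luminescence read-out of NPC1 promoter-driven luciferase in stably transfected Huh7 cells; compounds delivered in DMSO and left 24 h at 37C, 5% CO2, qHTS titration format.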
# ELG1 genotox: induces genotoxicity in HEK293T cells with luciferase-tagged ELG1 | HEK293T ELG1-luciferase reporter, luminescence, 16 h | AID 504466 | Potency, µM (top dose mostly 46 µM), for inactives: at the top dose activity change, positive = activation, hits mostly activators | 330,000 tested, 1.3% active; also: % of control where 0% means no effect; nearly all actives have a fitted effect of over 60% in size
#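 Quantitative HTS format in 1536-well plates. HEK293T ELG1-luciferase reporter cells receive test compound and are incubated 16 hr at 37 °C, 5% CO2; ONE-Glo added, 30 min room temperature, then luminescence read.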
# FLuc counter: firefly luciferase modulation, counter-screen for miR-21 project | Potency, µM (top dose mostly 57.5 µM), for inactives: top-dose activity change, negative = inhibition, most hits filed as inhibitors | P08659 | 360,000 tested, 6.9% active | purified FLuc, Km substrates, luminescence inhibition | AID 588342;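 also: plate controls were vehicle for no effect and reference inhibitor for full effect; nearly all actives have a fitted effect of over 55% in size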
# Target sequence (P08659 whole entry, looked up): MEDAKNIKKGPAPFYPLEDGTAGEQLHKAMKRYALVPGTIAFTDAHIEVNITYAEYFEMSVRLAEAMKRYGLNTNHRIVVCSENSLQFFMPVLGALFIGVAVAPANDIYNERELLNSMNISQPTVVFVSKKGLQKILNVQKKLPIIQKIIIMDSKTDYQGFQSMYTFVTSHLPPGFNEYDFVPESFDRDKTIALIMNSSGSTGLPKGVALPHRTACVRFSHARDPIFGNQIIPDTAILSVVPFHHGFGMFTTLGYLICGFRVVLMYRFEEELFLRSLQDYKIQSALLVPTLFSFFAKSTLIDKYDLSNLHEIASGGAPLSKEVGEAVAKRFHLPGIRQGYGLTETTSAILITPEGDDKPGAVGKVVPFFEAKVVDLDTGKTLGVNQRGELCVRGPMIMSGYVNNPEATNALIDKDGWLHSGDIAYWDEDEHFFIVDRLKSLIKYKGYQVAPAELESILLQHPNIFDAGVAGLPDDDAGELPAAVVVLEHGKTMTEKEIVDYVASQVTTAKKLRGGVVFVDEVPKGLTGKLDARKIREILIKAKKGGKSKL
#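 Purified P. pyralis luciferase (10nM final) with 10uM D-luciferin and 10uM ATP (Km levels) in 50mM Tris acetate pH 7.5, 10mM Mg acetate, 0.01% Tween-20, 0.05% BSA; qHTS 6-point titration, ~60 µM downward; luminescence read.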
# Rab9 promoter act: activates the Rab9 promoter; Potency, µM (series often up to 9.22 µM), for the others: at the top dose activation, negative = inhibition, actives largely listed as activators; AID 485297; 320,000 tested, 2.8% active; Huh7 Rab9 promoter-luciferase reporter, luminescence, 24 h; also: % of control where 0% means no effect; nearly all actives have a fitted effect of over 60% in size
#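 Cells were plated at 1500 per well in reduced-serum medium with 10% FBS and left 2 h. Compound in DMSO was then added for 24 h at 37 °C. Reporter signal was read by luminescence after 10 min with luciferase detection reagent.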
# An asterisk follows results filed as active; ? = inconclusive; . = not tested or not shown; [ ] = remark or other dose. Calls follow the shape of the dose curve; as a rule, active = well fitted curve in the direction sought with a large enough effect; inconclusive = small, poorly fitted or top-dose-only effect, or another doubt; inactive = no such curve, though single readings can be large; an effect the other way counts as inactive or inconclusive. Potency is read from the fitted curve at half-maximal effect.
SMILES,SMN2 splice enh,ELG1 DNA repair,NPC1 prom act,ELG1 genotox,FLuc counter,Rab9 promoter act
Nc1cc(N)nc(SCc2ccccc2)n1,11µM*,?,?,?,19µM*,2.8µM*
CCN1C(C)=C(C)S/C1=C1\SC(=S)N(N)C1=O,-3%,5%,-1%,0%,-14%,-10%
C=Cc1ccc(Cn2c(=O)n(CCCOC)c(=O)c3sccc32)cc1,.,21µM*,-1%,2%,-4%,2%
CCC(C)c1ccc(OCc2ccc(C(=O)OC)o2)cc1 (centres undefined),.,?,0.63µM*,?,?,0.5µM*
COc1cccc(C=Nc2ccccc2C(=O)Nc2nccs2)c1OC,-6%,?,14%,?,6%,17%
CN(CC(=O)Nc1ccccc1Br)C(=O)c1n[nH]c2ccccc12,.,-15%,1%,-6%,-1%,4%
O=C(Nc1ccccc1N1CCN(c2ccc(F)cc2)CC1)C12CC3CC(CC(C3)C1)C2,-18%,-15%,-7%,-2%,5%,-2%
O=C(NC(=S)NCc1nc2ccccc2[nH]1)c1ccc(F)cc1,7%,?,2%,?,-15%,17%
O=C(Nc1cccc(O)c1)c1cc(-c2cccs2)on1,.,?,-1%,12µM*,0.85µM*,-2%
CCOCCn1c(SCc2ccc(C)cc2)nc2c1c(=O)[nH]c(=O)n2C,3%,?,-2%,9%,4%,1%
O=C(COC(=O)c1ccccc1[N+](=O)[O-])c1ccc2c(c1)OCO2,.,?,0.32µM*,?,0.019µM*,0.32µM*
CCCOc1cccc(-c2nc3ccccc3c(=O)o2)c1,.,?,8%,?,8.5µM*,26%
Cc1cc(C(=O)Nc2ccc(C)c(S(=O)(=O)N3CCOCC3)c2)c(C)o1,-6%,-9%,1%,0%,-16%,-3%
O=c1[nH]c2cc3c(cc2cc1CN(Cc1cccnc1)C(=S)NCc1ccco1)OCCO3,.,9.2µM*,-2%,1%,?,-3%
O=c1c2ccccc2cnn1-c1ccc(Cl)cc1,10µM*,?,1.4µM*,?,5.4µM*,1µM*
O=C(CNC(=O)c1ccc(F)cc1)N/N=C/c1cn[nH]c1-c1ccccc1,-17%,0%,-2%,-1%,3%,-1%
CCOc1ccccc1OC(C)C(=O)Nc1ccc(S(=O)(=O)N2CCCC2)cc1 (centres undefined),.,-7%,-4%,-3%,1%,-5%
CCCOc1nc(SCCC)nc2c1cnn2-c1ccccc1,.,7%,-3%,2%,4%,-2%
O=C(CCN1C(=O)c2cccc3cccc(c23)C1=O)N1CCOCC1,?,?,29%,?,-16%,?
COc1cc(OC)c(NC(=O)CCCn2nc(C)c3sc4ccccc4c3c2=O)cc1Cl,.,.,.,.,13µM*,.
CCc1c(C(=O)OCc2ccccc2)[nH]c(C)c1C,.,?,28%,?,24µM*,?
Cc1cc(NC(=O)c2ccccc2)no1,.,?,?,?,24µM*,?
O=C(Cc1cccs1)NNC(=S)NCc1ccc(Cl)cc1,-14%,7%,-1%,-1%,0%,-6%
CCN(CC)S(=O)(=O)c1ccc(C)c(NC(=S)N2CCN(c3ccccn3)CC2)c1,.,16µM*,-2%,-32%,-1%,-2%
O=C(Cn1nc(C(=O)O)c2ccccc2c1=O)Nc1ccc(F)cc1F,.,14%,-2%,-1%,1%,0%
Cc1cccc(C)c1NC(=O)CNC(=O)C(C)N1CCCCC1 (centres undefined),.,?,0%,-1%,4%,-2%
CCN(Cc1ccccc1)C(=O)c1ccc(CNS(=O)(=O)c2ccc(C)cc2)cc1,-41%,-24%,-2%,1%,5%,-6%
COc1ccc(C(=O)Oc2c(Sc3ccccc3)c(C)nn2-c2ccccc2)c(OC)c1,0%,.,.,.,-7%,.
CCOc1ccc(N/C=C/C(=O)c2ccc(OC)c(OC)c2)cc1,.,?,3.2µM*,18µM*,3µM*,4.5µM*
